Drawing on PubChem BioAssay AID624330 (Southern Research Specialized Biocontainment Screening …, 2012), this text covers inhibition for 27 compounds.

Screen size: about 340,000 compounds; about 2,100 (0.62%) were called active. A selection follows. Results with a measured potency or affinity are listed apart. Values without a mark were called inactive.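 The calls were made as follows: active = first-screen hits whose inhibition reached a set limit at any dose in the follow-up dose series; inconclusive = inhibition above the set first-screen limit but never retested; inactive = the rest.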

The term inhibition denotes the drop in the measured response relative to a control, in per cent.

This assay deals with Rac GTPase-activating protein 1 (Homo sapiens) (UniProt Q9H0H5). Nature of the assay: MgcRacGAP GTPase-activating activity inhibitors, confirmation, biochemical, ADP Hunter fluorescence, primary and confirmatory (AID 624330).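 Also: fluorescence reports GDP produced by GAP-driven GTP hydrolysis.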 The note with it: MgcRacGAP-stimulated Rac1 GTP hydrolysis, at 30 µM, stronger effect = higher value, GST-tagged Rac1 F28L mutant substrate.
Chain of Rac GTPase-activating protein 1 (Homo sapiens) (Q9H0H5 whole entry, looked up): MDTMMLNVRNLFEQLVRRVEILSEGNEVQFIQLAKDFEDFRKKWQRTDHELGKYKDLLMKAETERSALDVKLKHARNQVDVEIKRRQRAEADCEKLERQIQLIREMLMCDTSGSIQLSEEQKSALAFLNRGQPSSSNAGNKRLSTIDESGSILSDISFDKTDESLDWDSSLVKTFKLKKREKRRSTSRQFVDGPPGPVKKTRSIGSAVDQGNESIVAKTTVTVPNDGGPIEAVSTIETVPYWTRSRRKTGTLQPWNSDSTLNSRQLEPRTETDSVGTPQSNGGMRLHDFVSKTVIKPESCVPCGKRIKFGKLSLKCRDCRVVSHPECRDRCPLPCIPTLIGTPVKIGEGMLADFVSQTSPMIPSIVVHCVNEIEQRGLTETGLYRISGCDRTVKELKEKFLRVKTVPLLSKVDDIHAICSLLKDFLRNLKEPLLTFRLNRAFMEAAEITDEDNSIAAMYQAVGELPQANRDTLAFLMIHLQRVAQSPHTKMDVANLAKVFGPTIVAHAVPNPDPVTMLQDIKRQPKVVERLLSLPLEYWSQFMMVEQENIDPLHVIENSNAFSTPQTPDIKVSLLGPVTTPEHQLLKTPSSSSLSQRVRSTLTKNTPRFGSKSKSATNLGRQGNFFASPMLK
In the case of `CCCn1c(=O)[nH]c(=O)c2c1nc(-c1ccc3c(c1)OCCO3)n2CCN1CCOCC1`, the inhibition is 10.3%.
As to `O=S(=O)(c1ccccc1)N(Cc1ccccn1)Cc1ccccn1`, the inhibition is 3.72%.
With `C/C=C(\C)C(=O)OC(C)(C)[C@H]1Cc2cc3ccc(=O)oc3cc2O1`, the inhibition was 7.55%.
With `CCC(c1nnc(SCC(=O)Nc2cc(Cl)ccc2C#N)n1C1CCCCC1)N(C)C` (configuration not stated), the inhibition was 5.01%.
For the compound `CCc1ccc(-c2cc(C(=O)O)c3ccccc3n2)s1`, the inhibition is -3.07%.
Take `CCCN(CCC)CCCNC(=O)c1cc2c(=O)[nH]c3ccccc3c2s1`: the inhibition was 23.4%.
The result for `O=C(Cc1ccc(Cl)cc1)SCc1ccccc1` reads 4.82%; that for `O=C(NNC(=O)c1cc([N+](=O)[O-])ccc1Cl)c1cccnc1`, 3.49%.
Turning to `O=c1[nH]c2ccc(S(=O)(=O)Nc3ccc(Br)cc3)cc2[nH]1`, the inhibition is 0.44%.
In the case of `Cc1ccc(NCC(O)C(O)C(O)CO)cc1C` (configuration not stated), the inhibition was 9.4%.
Take `Cc1cccc(NCc2ccccc2O)c1`: the inhibition is 13.2%.
`Cc1ccc(NCc2ccccc2O)cc1`: the inhibition is 19.1%.
As for `Cc1ccc(NCCC#N)cc1C`, the inhibition is -10%.
Consider `COc1ccc(C(CCc2ccc(C)o2)NC(=O)Nc2ccc(OC)cc2OC)cc1` (configuration not stated), for which the inhibition is 0.8%.
In the case of `C/C=C(\C)C(=O)NCCN1C2=NC[C@@H](Cc3ccccc3)N2C[C@@H]1Cc1ccc(OC)cc1`, the inhibition was 5.16%.
For `Cc1ccc(O)c(/C=N/NC(=O)Cc2ccc(Cl)cc2)c1` the value was -8.7%.
The result for `COC(=O)C1=C(C)N(Cc2ccccc2)C(=O)N[C@H]1CCc1ccccc1` reads 8.96%.
In the case of `CCOC(=O)C1CCN(C2=NC(=O)/C(=C/c3ccc(OC)c(OC)c3)S2)CC1`, the inhibition was 12.3%.
For `COc1cccc(/C=C2\SC(N3CCCC(C)C3)=NC2=O)c1OC` (configuration not stated) the value was 10.3%.
With `COc1ccc(OC)c(/C=C2\SC(N3CCCC(C)C3)=NC2=O)c1` (configuration not stated), the inhibition is 2.99%.
Consider `CC1CCN(C2=NC(=O)/C(=C/c3cccc(O)c3)S2)CC1`, for which the inhibition is 3.71%.
In the case of `CCOC(=O)C1CCN(C2=NC(=O)/C(=C/c3ccc(Cl)cc3)S2)CC1`, the inhibition is 7.83%.
The result for `CCOC(=O)C1CCCN(C2=NC(=O)/C(=C/c3ccc(OC)c(OC)c3)S2)C1` (configuration not stated) reads 7.19%.
As for `COc1ccccc1/C=C1\SC(N2CCC(C)CC2)=NC1=O`, the inhibition is 8.78%.
Take `CCOC(=O)C1CCCN(C2=NC(=O)/C(=C/c3ccc(OC)cc3)S2)C1` (configuration not stated): the inhibition is 8.26%.
As for `CSCCC(=O)N1C(C)CCCC1C(=O)O` (configuration not stated), the inhibition is 8.45%.
For the compound `COc1ccccc1-n1c(C)cc(/C=C2\C(=N)N3N=C(CC(=O)N4CCOCC4)SC3=NC2=O)c1C`, the inhibition is 13.5%.
